Results on seven compounds are retold here after PubChem BioAssay (NCI).

Several values for one entry are separate records, joined by “and”; a condition that tells them apart may be missing. Equal values may be shown once. About 83,000 compounds went through this panel and 20% of them were active in at least one assay; those are over-represented in the sample as a whole.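 Each cell line was grown in a 96-well plate and treated with one concentration of compound for 48 hours. Values below 10 were considered active.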 Activity calls are given as the source filed them.

Among the test systems are SR leukemia; RPMI-8226 leukemia; OVCAR-8 ovarian; OVCAR-5 ovarian; OVCAR-4 ovarian; SK-OV-3 ovarian; IGROV1 ovarian; OVCAR-3 ovarian; HS 578T breast; NCI/ADR-RES ovarian; T-47D breast; BT-549 breast; MDA-MB-435 melanoma; SW-620 colon; MCF7 breast; HCT-116 colon; HCC-2998 colon; KM12 colon.
Common to all, as to assay: NCI-60 one-dose screen, 48 h (100 = growth as untreated, 0 = no growth, -100 = all killed)
Holding throughout (details): 10 µM unless noted

With `Cc1ccc(Nc2nc(-c3cc(O)c(C)c(C)c3O)cs2)cc1`, the growth in the assay on SR leukemia was 70.3% (inactive); in the assay with RPMI-8226 leukemia it was 77.5% (inactive); in the assay with OVCAR-8 ovarian it was 84.1% (inactive); in the assay with OVCAR-5 ovarian it was 109% (inactive); with OVCAR-4 ovarian it was 105% (inactive); in the assay with SK-OV-3 ovarian, 105% (inactive). Moreover, the growth is 92.9% (inactive) in the assay with IGROV1 ovarian; 104% (inactive) in the assay on OVCAR-3 ovarian; 97.9% (inactive) with HS 578T breast; 73% (inactive) with NCI/ADR-RES ovarian; 35.5% (inactive) with T-47D breast; 98.1% (inactive) in the assay on BT-549 breast. The growth was 66.4% (inactive) in the assay with MDA-MB-435 melanoma; 111% (inactive) in the assay with SW-620 colon; 71.9% (inactive) in the assay with MCF7 breast; 105% (inactive) with HCT-116 colon; 112% (inactive) with HCC-2998 colon; 60.9% (inactive) in the assay with KM12 colon.
For `CCCCCCCCCCCCCCCCCCn1cc(COc2ccc(C=O)cc2)nn1`, the growth in the assay on SR leukemia was 85.6% (inactive); with RPMI-8226 leukemia it was 95.3% (inactive); with OVCAR-8 ovarian, 102% (inactive); in the assay with OVCAR-5 ovarian it was 120% (inactive); with OVCAR-4 ovarian it was 103% (inactive); in the assay on SK-OV-3 ovarian it was 91.3% (inactive). The growth was 103% (inactive) with IGROV1 ovarian; 96.8% (inactive) with OVCAR-3 ovarian; 110% (inactive) in the assay with HS 578T breast; 96.4% (inactive) in the assay with NCI/ADR-RES ovarian; 88.6% (inactive) in the assay with T-47D breast; 100% (inactive) with BT-549 breast. For the same compound, the growth in the assay on MDA-MB-435 melanoma is 109% (inactive); with SW-620 colon it was 104% (inactive); in the assay with MCF7 breast, 92.8% (inactive); with HCT-116 colon it was 76.8% (inactive); in the assay on HCC-2998 colon, 99.8% (inactive); with KM12 colon, 86.3% (inactive).
Take `COc1ccc(CN2CCc3c(Cl)nc(N)nc3C2=O)c(OC)c1`: the growth in the assay on SR leukemia was 3.87% [100 µM] (active); with RPMI-8226 leukemia it was 12.7% [100 µM] (inactive); in the assay on OVCAR-8 ovarian, 1.04% [100 µM] (active); with OVCAR-5 ovarian, 45.1% [100 µM] (inactive); in the assay with OVCAR-4 ovarian it was 15.2% [100 µM] (inactive); with SK-OV-3 ovarian it was 8.93% [100 µM] (active). In addition, the growth in the assay with IGROV1 ovarian is -37.3% [100 µM] (active); in the assay with OVCAR-3 ovarian, -22.4% [100 µM] (active); in the assay on HS 578T breast it was 49.9% [100 µM] (inactive); with NCI/ADR-RES ovarian it was 4.29% [100 µM] (active); in the assay on T-47D breast, 12.8% [100 µM] (inactive); with BT-549 breast it was -20.3% [100 µM] (active). Further, the growth is 1.81% [100 µM] (active) in the assay with MDA-MB-435 melanoma; -46.8% [100 µM] (active) in the assay with SW-620 colon; 6.65% [100 µM] (active) with MCF7 breast; -72.7% [100 µM] (active) in the assay on HCT-116 colon; -85.9% [100 µM] (active) in the assay with HCC-2998 colon; 11.1% [100 µM] (inactive) in the assay on KM12 colon.
Consider `COc1cc(CNC(=O)CCCC/C=C/C(C)C)ccc1O`, for which the growth in the assay on SR leukemia was 91.7% (inactive) and 99% (inactive); in the assay with RPMI-8226 leukemia, 100% (inactive) and 94.7% (inactive); in the assay on OVCAR-8 ovarian, 109% (inactive); with OVCAR-5 ovarian it was 92.7% (inactive); in the assay with OVCAR-4 ovarian it was 93.3% (inactive) and 104% (inactive); in the assay with SK-OV-3 ovarian it was 117% (inactive) and 105% (inactive). The growth in the assay on IGROV1 ovarian is 96.8% (inactive) and 88.2% (inactive); with OVCAR-3 ovarian, 84.5% (inactive) and 119% (inactive); with HS 578T breast, 91.5% (inactive) and 111% (inactive); with NCI/ADR-RES ovarian it was 113% (inactive) and 97.5% (inactive); in the assay with T-47D breast it was 97.4% (inactive) and 96.2% (inactive); with BT-549 breast it was 125% (inactive) and 83.4% (inactive). The growth with MDA-MB-435 melanoma was 99% (inactive) and 106% (inactive); in the assay on SW-620 colon, 113% (inactive); in the assay on MCF7 breast it was 103% (inactive) and 96.7% (inactive); with HCT-116 colon, 96.4% (inactive) and 100% (inactive); in the assay with HCC-2998 colon, 143% (inactive) and 109% (inactive); with KM12 colon, 106% (inactive) and 108% (inactive).
For `O=Nc1c(O)ccc2ccccc12`, the growth in the assay with SR leukemia was 23.6% (inactive) and 87.6% (inactive); in the assay on RPMI-8226 leukemia, 37.8% (inactive) and 79.9% (inactive); in the assay on OVCAR-8 ovarian it was -3.35% (active) and 93% (inactive); in the assay with OVCAR-5 ovarian, 70.1% (inactive) and 112% (inactive); in the assay on OVCAR-4 ovarian, 19% (inactive) and 89% (inactive); in the assay on SK-OV-3 ovarian, 93.6% (inactive) and 101% (inactive). The growth in the assay with IGROV1 ovarian is 51.5% (inactive) and 42% (inactive); in the assay on OVCAR-3 ovarian it was 1.11% (active) and 81% (inactive); with HS 578T breast, 54% (inactive) and 112% (inactive); in the assay with NCI/ADR-RES ovarian, 6.43% (active) and 97.7% (inactive); in the assay with T-47D breast, 15.5% (inactive) and 76.1% (inactive); in the assay with BT-549 breast, 94.5% (inactive) and 90.8% (inactive). Moreover, the growth with MDA-MB-435 melanoma is -83.9% (active) and 116% (inactive); in the assay on SW-620 colon, 27.5% (inactive) and 83.9% (inactive); with MCF7 breast it was 67.8% (inactive) and 78.1% (inactive); in the assay with HCT-116 colon it was 6.49% (active) and 81% (inactive); in the assay with HCC-2998 colon, 110% (inactive) and 97.4% (inactive); with KM12 colon, 66.8% (inactive) and 109% (inactive).
With `COc1ccc(C(c2cc(OC)c(OC)c(OC)c2)n2ccnc2)cc1O` (stereo unspecified), the growth is 8.48% (active) in the assay with SR leukemia; 18.9% (inactive) in the assay with RPMI-8226 leukemia; 10.3% (inactive) with OVCAR-8 ovarian; 71.1% (inactive) in the assay with OVCAR-5 ovarian; 73.6% (inactive) in the assay on OVCAR-4 ovarian; 21.8% (inactive) in the assay on SK-OV-3 ovarian. Further, the growth in the assay with IGROV1 ovarian was 36.4% (inactive); in the assay with OVCAR-3 ovarian, -9.52% (active); in the assay with HS 578T breast, 29.1% (inactive); in the assay on NCI/ADR-RES ovarian, 12.1% (inactive); in the assay with T-47D breast it was 42.6% (inactive); with BT-549 breast, -0.0718% (active). The growth with MDA-MB-435 melanoma was -29.5% (active); in the assay with SW-620 colon it was 28.6% (inactive); with MCF7 breast it was 18.4% (inactive); in the assay on HCT-116 colon it was 6.88% (active); in the assay on HCC-2998 colon it was 25% (inactive); in the assay with KM12 colon it was 17% (inactive).
Take `CSc1nnc(-c2cc3c([nH]c4ccccc43)c(-c3cccc(O)c3)n2)n1-c1ccc(C)cc1`: the growth was 5.99% (active) in the assay on SR leukemia; 19.3% (inactive) in the assay with RPMI-8226 leukemia; 34.8% (inactive) in the assay with OVCAR-8 ovarian; 72.6% (inactive) in the assay on OVCAR-5 ovarian; 54.1% (inactive) in the assay with OVCAR-4 ovarian; 42% (inactive) in the assay on SK-OV-3 ovarian. Further, the growth with IGROV1 ovarian is 51% (inactive); in the assay on OVCAR-3 ovarian, 1.33% (active); in the assay on HS 578T breast it was 37.3% (inactive); with NCI/ADR-RES ovarian, 43.1% (inactive); with T-47D breast it was 24.5% (inactive); in the assay on BT-549 breast, 34.5% (inactive). Besides, the growth was -49.5% (active) in the assay on MDA-MB-435 melanoma; 30% (inactive) in the assay on SW-620 colon; 5.16% (active) in the assay with MCF7 breast; 23.8% (inactive) in the assay on HCT-116 colon; 54.2% (inactive) in the assay with HCC-2998 colon; 26.3% (inactive) with KM12 colon.
